Compounds with a hit are over-represented: about 2.5% of the library has one in this group of screens.
Cruzain noTriton: blocks cruzain activity in detergent-free assay; Potency, µM, for inactives: max response, negative = inhibition, usual class: inhibitors; AID 1476; purified cruzain, Z-FR-AMC fluorescence, no detergent; actives 2.3% (n = 200,000);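 also: plate controls were enzyme without inhibitor for no effect and buffer without enzyme for full effect; nearly all actives have a fitted effect of over 40% in size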
Target sequence (P25779 123-467 limits assumed): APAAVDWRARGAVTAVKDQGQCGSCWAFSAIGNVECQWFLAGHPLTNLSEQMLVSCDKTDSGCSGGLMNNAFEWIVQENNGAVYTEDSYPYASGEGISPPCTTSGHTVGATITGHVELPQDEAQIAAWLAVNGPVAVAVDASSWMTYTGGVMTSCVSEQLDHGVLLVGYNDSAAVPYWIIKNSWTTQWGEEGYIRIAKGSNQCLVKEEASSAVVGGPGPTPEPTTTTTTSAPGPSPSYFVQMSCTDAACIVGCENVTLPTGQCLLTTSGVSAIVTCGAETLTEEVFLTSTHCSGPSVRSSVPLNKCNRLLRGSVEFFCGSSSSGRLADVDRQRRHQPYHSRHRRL
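Purified cruzain at 1.5 nM, pre-incubated 15 min with compound at room temperature in 100 mM sodium acetate pH 5.5, 5 mM DTT, 0.00005% Triton X-100. Reaction started with 2 uM Z-FR-AMC; AMC fluorescence increase over 60 s gives rate.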
Cruzain Triton: inhibitors of Trypanosoma cruzi cruzain with detergent. Potency, µM, inactives show max response, negative = inhibition, most hits filed as inhibitors. purified cruzain, Z-FR-AMC fluorescence, 0.01% Triton. actives 0.43% (n = 200,000);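 also: plate controls were neutral wells for no effect and buffer without enzyme for full effect; nearly all actives have a fitted effect of over 40% in size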
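Read-out: AMC fluorescence (360 nm excitation, 450 nm emission), four reads over 2 min, first-to-third difference used. Conditions: cruzain 1.5 nM, Z-FR-AMC 2 uM, pH 5.5 acetate, 5 mM DTT, 0.01% Triton X-100.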
Active calls of the source: *. Calls follow the shape of the dose curve; as a rule, active = well fitted curve in the direction sought with a large enough effect; inconclusive = small, poorly fitted or top-dose-only effect, or another doubt; inactive = no such curve, though single readings can be large; an effect the other way counts as inactive or inconclusive. Potency is read from the fitted curve at half-maximal effect.

`COc1cccc(-n2c(SCC(=O)NCc3cccs3)nc3ccccc3c2=O)c1` gave Cruzain noTriton -14% and Cruzain Triton -3%.
CCC(C)(C)C1CCc2c(sc(NC(=O)c3cccs3)c2C(N)=O)C1 (stereo unspecified) was read as Cruzain noTriton inconclusive and Cruzain Triton -2%.
For Cc1sc2nc(COC(=O)c3ccc(N4CCCC4)c([N+](=O)[O-])c3)[nH]c(=O)c2c1C the results were Cruzain noTriton inconclusive and Cruzain Triton -7%.
O=C(c1cc2sccc2n1Cc1ccccc1)N1CCCc2ccccc21 was read as Cruzain noTriton 20µM* and Cruzain Triton -3%.
O=C(Nc1ccc(O)c(-c2nc3ccccc3s2)c1)c1cc(=O)c2ccccc2o1 was read as Cruzain noTriton inconclusive and Cruzain Triton -14%.
`COc1ccc(C(=O)N/N=C/c2ccc(OC(=O)c3ccccc3)cc2)cc1` gave Cruzain noTriton inconclusive and Cruzain Triton 0%.
`O=C(OCC(=O)c1ccc(Cl)cc1Cl)c1ccc2c(c1)C(=O)N(c1cccc3ncccc13)C2=O` gave Cruzain noTriton 20µM* and Cruzain Triton 6%.
Screening COc1ccc(CC(=O)NCCS(=O)(=O)N2CCN(c3ccccc3F)CC2)cc1OC returned Cruzain noTriton 1% and Cruzain Triton -1%.
`Fc1ccccc1-n1ncc2c1ncn1nc(COc3ccc(Cl)cc3)nc21` gave Cruzain noTriton -2% and Cruzain Triton -1%.
Screening COc1cccc(C2CC(c3cccs3)=NN2C(=O)CSc2nc3ccccc3o2)c1OC (stereo unspecified) returned Cruzain noTriton inconclusive and Cruzain Triton 3.5µM*.
`O=S(=O)(Cc1ccccc1)N1CCn2c(nc3ccccc32)C1` gave Cruzain noTriton -20% and Cruzain Triton 2%.
COc1cccc(/C(O)=C/c2nc3ccc(C(=O)NCCc4ccc(Cl)cc4)cc3[nH]c2=O)c1 was read as Cruzain noTriton 25µM* and Cruzain Triton -7%.
Screening CC1CCN(C2=C(NS(=O)(=O)c3ccc(Cl)cc3)C(=O)c3ccccc3C2=O)CC1 returned Cruzain noTriton -18% and Cruzain Triton -6%.
Screening CCC(=O)Nc1ccc(CC)cc1-c1nc2ccccc2n(CC(=O)c2ccc(OC)cc2)c1=O returned Cruzain noTriton 7% and Cruzain Triton -3%.
O=C(Cn1ncc2ccc(Cl)cc21)NCc1ccc(F)cc1 was read as Cruzain noTriton 17% and Cruzain Triton 0%.
For Cc1cc(NC(=O)COC(=O)c2cc3c(s2)CCC(C)C3)no1 (stereo unspecified) the results were Cruzain noTriton 32µM* and Cruzain Triton 2%.
Screening CCNC(=O)c1ccc(NS(=O)(=O)c2ccccc2)cc1 returned Cruzain noTriton -6% and Cruzain Triton 4%.
`Cc1ccc(-n2nc3ccc(NC(=O)/C=C/c4ccco4)cc3n2)cc1` gave Cruzain noTriton 16µM* and Cruzain Triton -7%.
`Nc1ccc(O)c(-c2nc3ccccc3s2)c1` gave Cruzain noTriton 3.2µM* and Cruzain Triton -24%.
`Nc1c(C(=O)c2ccccc2)sc(Nc2ccccc2)c1S(=O)(=O)c1ccccc1` gave Cruzain noTriton 7.9µM* and Cruzain Triton -2%.
Screening Cc1ccc(-n2c(C)cc(-c3csc(N)n3)c2C)cc1 returned Cruzain noTriton 25µM* and Cruzain Triton -1%.
CC1(C)O[C@@H]2O[C@H]([C@@H]3COC(C)(C)O3)[C@H](N)[C@H]2O1 was read as Cruzain noTriton 3% and Cruzain Triton 2%.
For COc1cccc(NC(=O)C2C3CCC4C(CCC32)C4(Cl)Cl)c1 (stereo unspecified) the results were Cruzain noTriton 10% and Cruzain Triton -7%.
For COc1ccc(Br)cc1/C=N/NC(=O)CNC(=O)/C=C/c1ccccc1 the results were Cruzain noTriton inconclusive and Cruzain Triton -4%.
`CCOC(=O)C(CC)n1nnc2sc(-c3ccccc3)cc2c1=O` (stereo unspecified) gave Cruzain noTriton -2% and Cruzain Triton -11%.
O=C(Cc1ccccc1)Nc1cccc(N2CCCC2)c1 was read as Cruzain noTriton 25µM* and Cruzain Triton -29%.
For N#Cc1c(-c2cccnc2)c2c([nH]c1=S)CCCC2 the results were Cruzain noTriton -1% and Cruzain Triton -2%.
Cc1ccccc1Nc1sc(C(=O)c2ccccc2)c(N)c1S(C)(=O)=O was read as Cruzain noTriton -8% and Cruzain Triton -11%.
Screening Cc1ccc(C)c(N2CCN(S(=O)(=O)c3ccc4[nH]c(=O)c(=O)[nH]c4c3)CC2)c1 returned Cruzain noTriton 19% and Cruzain Triton -2%.
`CCN(CC)C(=O)CSc1nc2c(c(=O)n(C)c(=O)n2C)n1Cc1ccccc1` gave Cruzain noTriton -7% and Cruzain Triton -5%.
Screening CC1=CC2C(C)(C)CC(=O)C[C@]2(C)CC1COc1ccc2c(c1)CC(=O)C=C2 (stereo partly specified) returned Cruzain noTriton -13% and Cruzain Triton -8%.
Screening Cn1nnc(NCc2cc(Br)ccc2OCc2cccs2)n1 returned Cruzain noTriton 32µM* and Cruzain Triton -4%.
Screening N#Cc1c(NC(=O)Cn2cnc3ccccc3c2=O)oc(-c2ccccc2)c1-c1ccccc1 returned Cruzain noTriton 25µM* and Cruzain Triton 1%.
`COc1ccc(Nc2nnc(-c3ccc(C)c(S(=O)(=O)N4CCN(C)CC4)c3)c3ccccc23)cc1` gave Cruzain noTriton 2% and Cruzain Triton -4%.
`O=C(CSc1ncnc2c1cnn2-c1ccccc1)Nc1ccc2c(c1)OCO2` gave Cruzain noTriton -7% and Cruzain Triton 2%.
Screening CSc1ccc(CCNC(=O)CCn2c(=O)c3cccn3c3cccnc32)cc1 returned Cruzain noTriton -9% and Cruzain Triton 1%.
Screening COc1cc(OC)c2c(-c3cccc(-c4ccc(CO)cc4)c3)cc(=O)oc2c1 returned Cruzain noTriton 3% and Cruzain Triton -1%.
Screening NCCn1c(=O)c(CCc2ccccc2)nc2cncnc21 returned Cruzain noTriton -14% and Cruzain Triton 2%.
For Cc1cccc(Cn2c(=O)n(CCc3ccccc3)c(=O)c3c(C)c(C)sc32)c1 the results were Cruzain noTriton -10% and Cruzain Triton -2%.
CCOC(=O)c1c(-c2ccc(OCC)cc2)csc1NC(=O)CCN1C(=O)c2ccccc2C1=O was read as Cruzain noTriton inconclusive and Cruzain Triton -4%.
For CN1CCN(C2=C(Cl)C(=O)N(c3ccc(Cl)c(Cl)c3)C2=O)CC1 the results were Cruzain noTriton 2.5µM* and Cruzain Triton 2.8µM*.
`O=C(Nc1nc(-c2ccncc2)cs1)c1ccco1` gave Cruzain noTriton 16µM* and Cruzain Triton -12%.
`CCc1cccc(C)c1NC(=O)Cn1nnc(-c2nc(-c3ccccc3F)no2)c1N` gave Cruzain noTriton inconclusive and Cruzain Triton -8%.
Screening O=C(Cn1c(=O)n(Cc2ccc(C(=O)NCc3ccc4c(c3)OCO4)cc2)c(=O)c2ccccc21)Nc1cccc(Cl)c1 returned Cruzain noTriton 4µM* and Cruzain Triton -1%.

Bioassay records (PubChem BioAssay)
